Data as given in PubChem BioAssay.

Legend:
[1] = tested on: Human papillomavirus type 1a protein E7 (residues 44-93); test: small molecules binding HPV E7 44-93 – biochemical, small-molecule microarray, residues 44-93, 635 nm fluorescence, primary screen (AID 1108); conditions: fluorescence 635 nm, higher = more signal;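 also: E7 fragment applied at 1 µg/mL in TBST for 1 h at 4 C; score combines spot fluorescence with its signal to noise ratio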
[2] = hepatitis C replication reporter changes, two-sided – Huh7 cells, luciferase reporter, HCV replication inhibitor project, primary screen (AID 1109); conditions: Huh7 HCV replicon luciferase reporter, 48 h; higher = more signal;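 also: huh7 hepatoma cells harbouring a luciferase neomycin HCV replicon reporter; luciferase luminescence as measure of HCV replicon replication; test concentration not given here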
[3] = biological target: Left-right determination factor 2 (Homo sapiens) (UniProt O00292); test: small molecules binding LEFTY2 protein – biochemical, small-molecule microarray, 635 nm fluorescence scan, primary screen (AID 1110); conditions: higher = more signal
Sequence of Left-right determination factor 2 (Homo sapiens) (O00292 whole entry, looked up): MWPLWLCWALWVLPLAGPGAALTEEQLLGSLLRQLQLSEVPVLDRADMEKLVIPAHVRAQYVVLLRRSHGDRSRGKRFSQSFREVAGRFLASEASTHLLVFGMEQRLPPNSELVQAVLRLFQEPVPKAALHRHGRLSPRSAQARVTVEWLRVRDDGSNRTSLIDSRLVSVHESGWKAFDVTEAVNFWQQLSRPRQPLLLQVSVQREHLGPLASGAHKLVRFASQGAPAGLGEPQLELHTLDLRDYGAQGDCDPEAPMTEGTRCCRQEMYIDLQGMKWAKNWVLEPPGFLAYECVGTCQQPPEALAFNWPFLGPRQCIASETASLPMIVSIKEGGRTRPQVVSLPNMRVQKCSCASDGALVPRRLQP

[4] = biological target: Calmodulin-1 (Homo sapiens) (UniProt P0DP23); test: small molecules binding calmodulin-1 with EGTA – biochemical, small-molecule microarray, Cy5-labelled CALM1, profiling panel (AID 1111); conditions: Cy5-CALM1 binding fluorescence, higher = more signal;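 also: labelled calmodulin applied in Tris saline Tween buffer holding calcium plus EGTA and DTT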
[5] = biological target: Calmodulin-1 (Homo sapiens) (UniProt P0DP23); test: small molecules binding Ca-loaded calmodulin-1 – biochemical, small-molecule microarray, Cy5-labelled CALM1, plus calcium, artefact control for SMM control-protein annotation, profiling panel (AID 1112); conditions: Cy5-CALM1 binding fluorescence, higher = more signal;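 also: score merges spot fluorescence with signal to noise from triplicate slides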
[6] = probe aWnt5a binding to arrayed compounds – biochemical, biotinylated probe, 635/667 nm fluorescence, primary screen (AID 1113); conditions: small-molecule microarray, higher = more signal;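 also: score merges 667 nm fluorescence intensity with signal-to-noise per printed feature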
[7] = probe aShh binding to arrayed compounds – biochemical, biotinylated probe, 635/667 nm fluorescence, primary screen (AID 1114); conditions: small-molecule microarray, higher = more signal;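 also: probe is biotin-labelled aShh protein from a stem cell growth factor screen; measures binding of labelled protein to compounds printed on the slide; score merges feature fluorescence at 667 nm with signal-to-noise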
[8] = probe aNog binding to arrayed compounds – biochemical, biotinylated probe, 635/667 nm fluorescence, primary screen (AID 1115); conditions: small-molecule microarray, higher = more signal;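 also: probe is biotinylated aNog protein used at 0.15 µg/mL for 1 h at 4 C; z-score combines 667 nm fluorescence of each spot with its signal to noise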
[9] = biological target: Torsin-1A-interacting protein 1 (Homo sapiens) (UniProt Q5JTV8); test: compound microarray binding of lysate hLAP1 – cell lysate, small-molecule microarray, COS7 lysate, 635/667 nm fluorescence, primary screen (AID 1116); conditions: 635 nm fluorescence, higher = more signal
Sequence of Torsin-1A-interacting protein 1 (Homo sapiens) (Q5JTV8 whole entry, looked up): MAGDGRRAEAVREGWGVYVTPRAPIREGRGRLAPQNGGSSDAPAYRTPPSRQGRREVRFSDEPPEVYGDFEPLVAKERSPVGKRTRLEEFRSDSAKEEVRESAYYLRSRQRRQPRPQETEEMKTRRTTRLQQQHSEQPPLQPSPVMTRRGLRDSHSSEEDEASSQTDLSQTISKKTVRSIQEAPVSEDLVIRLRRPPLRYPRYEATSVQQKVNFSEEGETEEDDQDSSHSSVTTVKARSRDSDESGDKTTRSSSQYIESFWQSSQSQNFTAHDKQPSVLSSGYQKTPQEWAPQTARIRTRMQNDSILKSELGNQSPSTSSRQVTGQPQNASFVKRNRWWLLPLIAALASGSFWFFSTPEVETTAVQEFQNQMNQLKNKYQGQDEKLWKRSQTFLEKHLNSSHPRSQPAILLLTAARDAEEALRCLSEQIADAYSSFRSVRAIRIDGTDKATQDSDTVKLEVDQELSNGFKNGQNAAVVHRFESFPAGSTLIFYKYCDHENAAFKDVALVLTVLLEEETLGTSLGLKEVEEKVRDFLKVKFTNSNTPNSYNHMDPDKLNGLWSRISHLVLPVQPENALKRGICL

[10] = biological target: Alpha-bungarotoxin (Bungarus multicinctus) (UniProt P60615); test: compounds binding labelled alpha-BTX control protein – biochemical, small-molecule microarray, Alexa647 label, 635/667 nm fluorescence, artefact control for SMM control protein annotation, profiling panel (AID 1117); conditions: alpha-BTX-A647 binding fluorescence, higher = more signal
Sequence of Alpha-bungarotoxin (Bungarus multicinctus) (P60615 whole entry, looked up): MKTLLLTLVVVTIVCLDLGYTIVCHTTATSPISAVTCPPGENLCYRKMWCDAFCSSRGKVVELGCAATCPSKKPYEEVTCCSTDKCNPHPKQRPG

| SMILES | composite z-score [1] | z-score [2] | composite z-score [3] | composite z-score [4] | composite z-score [5] | composite z-score [6] | composite z-score [7] | composite z-score [8] | composite z-score [9] | composite z-score [10] |
| --- | --- | --- | --- | --- | --- | --- | --- | --- | --- | --- |
| [N-]=[N+]=NCc1ccccc1C[C@]1(C(N)=O)N=C(c2ccc(OCCCO)cc2)O[C@H]1c1ccccc1N=[N+]=[N-] | 1.4 | -0.507 | 0.308 | 1.18 | 0.596 | 0.193 | 0.232 | 1.08 | 1.71 | 1.24 |
| COc1ccc(C#Cc2ccc3c(c2)[C@]2(C(=O)N3)[C@H](C(=O)N3CCN(c4ncccn4)CC3)[C@H]3C(=O)O[C@H](c4ccccc4)[C@H](c4ccccc4)N3[C@@H]2c2ccc(O)cc2)cc1 | 1.4 | -1.73 | 0.169 | 1.23 | 0.0193 | 0.115 | 0.315 | -0.406 | 0.399 | 0.531 |
| CO[C@H]1O[C@H](CO)[C@@H](OC(=O)Nc2ccccc2-c2ccccc2)[C@H](OC(=O)Nc2ccccc2-c2ccccc2)[C@H]1OC(=O)Nc1ccccc1-c1ccccc1 | 1.05 | -2.43 | 0.591 | 1.08 | -0.588 | 0.0321 | 0.431 | 0.225 | 1.41 | 1.73 |
| [N-]=[N+]=NCc1ccccc1C[C@@]1(C(=O)NCc2ccccc2)N=C(c2ccc(OCCCO)cc2)O[C@@H]1c1ccccc1CN=[N+]=[N-] | -0.0428 | -2.52 | -0.372 | 1.51 | 0.924 | 0.178 | 0.274 | 1.88 | 2.59 | 1.49 |
| C=C(C(=O)CC[C@@H](OC(C)=O)c1ccc(OCCO)cc1)C(C)C | 0.522 | -1.88 | -0.384 | -0.43 | -0.908 | 0.117 | -0.0866 | 0.365 | 0.159 | 0.227 |
| COc1ccc(C#Cc2ccc3c(c2)[C@]2(C(=O)N3)[C@H](c3ccc(OCCO)cc3)N3[C@H](c4ccccc4)[C@H](c4ccccc4)OC(=O)[C@H]3[C@@H]2C(=O)Nc2nc3ccccc3s2)cc1 | 1.34 | -2 | 0.776 | 1.57 | 0.446 | 0.104 | 0.0711 | 0.83 | 0.0329 | 1.52 |
| COCCOC(=O)N1C(=O)[C@@]2(c3cc(C#Cc4ccc(OC)cc4)ccc31)[C@H](c1ccc(OCCO)cc1)N1[C@H](c3ccccc3)[C@H](c3ccccc3)OC(=O)[C@H]1[C@@H]2C(=O)N1CCc2cc(OC)c(OC)cc2C1 | 1.22 | -0.603 | 0.493 | 0.784 | 0.458 | -0.203 | -0.0824 | -0.0602 | 0.705 | 0.571 |
